Screening data as filed in PubChem BioAssay.
ssDAF12 agonist – activators of S. stercoralis DAF-12 nuclear receptor; AID 652126; activation, % at 6.8 µM; HEK293 ssDAF-12/GRIP1 lit1-tk-luc reporter, luminescence; % of 3 µM dafachronic acid response; 1% of 370,000 active;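 active = activation above the mean over all tested compounds plus 3 SD, cut at about 0.9% in these data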
DAX1 inh-1 – inhibitors of human orphan nuclear receptor DAX1 (NR0B1); P51843; HEK293 Gal4-DAX1 luciferase reporter, luminescence; inhibition, % at 6.75 µM; 0.99% of 340,000 active; AID 504766;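 active = inhibition above the mean over all tested compounds plus 3 SD, cut at about 4.2% in these data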;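 note: inhibition shows as a rise in luminescence from relieved DAX1 repression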
Target sequence (P51843 207-470 limits assumed): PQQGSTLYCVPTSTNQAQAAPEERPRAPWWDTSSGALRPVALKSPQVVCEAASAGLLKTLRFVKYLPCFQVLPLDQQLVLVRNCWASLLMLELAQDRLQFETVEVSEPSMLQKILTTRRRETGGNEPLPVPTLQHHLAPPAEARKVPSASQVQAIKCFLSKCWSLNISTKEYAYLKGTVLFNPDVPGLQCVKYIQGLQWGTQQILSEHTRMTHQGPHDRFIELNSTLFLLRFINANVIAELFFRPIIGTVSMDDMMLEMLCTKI
hcDAF-12 act – activates DAF-12 receptor from parasite H. contortus. HEK293 hcDAF-12 lit1-tk-luc reporter, luminescence; 0% DMSO, 100% Δ7-dafachronic acid. activation, % at 6.8 µM. 1.4% of 370,000 active;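 active = activation above the mean of all tested compounds plus 3 SD, cut at about 5.5% in these data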
DAX1 inh-2 – DAX1 (NR0B1) inhibition, primary screen; HEK293T StAR-luciferase reporter, SF-1/DAX-1 repression relief; inhibition, % at 6.8 µM; 1.1% of 370,000 active; AID 652010;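 active = inhibition above the mean over all tested compounds plus 3 SD, cut at about 3.6% in these data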;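 note: higher inhibition means more luminescence from relief of DAX-1 repression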
AHR activator – activates the human aryl hydrocarbon receptor; activation, % at 5 µM; AHR-responsive luciferase reporter cells, luminescence; 2.5% of 320,000 active; P35869; in the data active = activation above about 47%
hgDAF12 agonist – agonists of H. glycines DAF-12 nuclear receptor. HEK293 GAL4-hgDAF12 UAS-luciferase reporter, agonist luminescence; normalized to butyrate control. activation, % at 6.8 µM. 1.8% of 370,000 active. AID 687014;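 active = activation above a cutoff set at the mean of all screened compounds plus 3 SD, cut at about 10% in these data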
DAX1 inh confirm – NR0B1 (human) inhibition, confirmation; shares compounds with DAX1 inh-2; 87% of 2,400 active; inhibition, % at 6.8 µM; HEK293T StAR-promoter luciferase reporter, SF-1/DAX-1 repression;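 active = inhibition above the average of every tested compound plus 3 SD, cut at about 3.8% in these data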;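 note: active compounds raise luminescence by relieving repression of the StAR reporter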
Target sequence (P51843 whole entry, looked up): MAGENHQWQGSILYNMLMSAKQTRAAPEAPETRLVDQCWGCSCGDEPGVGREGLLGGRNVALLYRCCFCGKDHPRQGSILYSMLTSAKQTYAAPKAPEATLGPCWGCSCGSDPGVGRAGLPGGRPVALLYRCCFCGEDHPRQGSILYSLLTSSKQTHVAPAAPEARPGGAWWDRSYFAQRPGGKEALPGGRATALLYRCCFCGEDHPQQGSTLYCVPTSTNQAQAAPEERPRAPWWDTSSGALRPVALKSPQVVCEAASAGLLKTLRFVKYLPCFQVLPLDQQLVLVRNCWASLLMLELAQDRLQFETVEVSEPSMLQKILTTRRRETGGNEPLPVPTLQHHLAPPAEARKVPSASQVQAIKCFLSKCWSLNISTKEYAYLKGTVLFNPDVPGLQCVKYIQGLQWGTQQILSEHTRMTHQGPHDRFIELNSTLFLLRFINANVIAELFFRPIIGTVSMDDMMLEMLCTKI
SF1 mutant ctr – counter-screen for DAX1 inhibitors: nonselective inhibitors with SF-1 AF2 mutant. shares compounds with DAX1 inh-2. HEK293 StAR-luciferase, luminescence. inhibition, % at 6.8 µM. 78% of 2,400 active;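 active = inhibition above the mean of all tested compounds plus 3 SD, cut at about 3% in these data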
Each line names hits and unclear results; the compound was inactive in the other large screens (follow-up assays come after a bar, where shown). Shown are actives, neighbours in structure and some others; about 5.7% of the full set was active somewhere.

N/C(=N\OC(=O)c1ccc(Cl)cc1)c1ccn[nH]1	DAX1 inh-2 15 | DAX1 inh confirm 13 | SF1 mutant ctr 7.8
Nc1ccc(S(=O)(=O)NN=CC=Cc2ccccc2[N+](=O)[O-])cc1	none (no result: AHR activator)
O=C(O)c1ccc(-c2nnn(Cc3cccc(C(F)(F)F)c3)n2)cc1	none
CCOc1c(Cl)cc(C(=O)Nc2cccc(C(=O)O)c2)cc1Cl	DAX1 inh-2 7.6 | DAX1 inh confirm 6.5 | SF1 mutant ctr 4.6
Cc1nnc(NC(=O)c2cccc(F)c2)s1	none
CN(C(=S)NC(=O)/C=C/c1ccc(F)cc1)C1CCCCC1	none
CC(=O)C1=C(C)NC(SCC(=O)c2ccc(Cl)cc2)=C(C#N)C1c1ccco1 (stereo not drawn)	none
O=[N+]([O-])c1ccc(F)cc1OCc1nc(-c2cccs2)no1	ssDAF12 agonist 1.1, hcDAF-12 act 6.1, DAX1 inh-2 6.9, hgDAF12 agonist 12 (no result: AHR activator) | DAX1 inh confirm 8.7 | SF1 mutant ctr 4.8
O=C(C[n+]1ccc2ccccc2c1)c1ccc2ccc3ccccc3c2c1	DAX1 inh-2 5.3 (no result: DAX1 inh-1, AHR activator) | DAX1 inh confirm inactive | SF1 mutant ctr inactive
Cn1cccc1/C=N/NC(=O)c1cccs1	DAX1 inh-2 5.5, hgDAF12 agonist 11 | DAX1 inh confirm 5.7 | SF1 mutant ctr 3.7
Cc1cccc(C)c1Nc1nc2ccccc2o1	none
O=C(CCN1C(=O)/C(=C\C=C\c2ccccc2)SC1=S)Nc1cccc(C(=O)O)c1	DAX1 inh-2 4.9 | DAX1 inh confirm 6.2 | SF1 mutant ctr inactive
CCOC(=O)C1=C(C)N(C)C(=O)NC1c1cc2c(cc1[N+](=O)[O-])OCO2 (stereo not drawn)	none
C(=N\Nc1ccccn1)/c1ccc(N2CCOCC2)cc1	DAX1 inh-2 5.0, hgDAF12 agonist 11 | DAX1 inh confirm 8.8 | SF1 mutant ctr 7.0
CCC(=O)C1CCCN(C(=O)CCc2nnc(-c3ccc(C(C)=O)s3)o2)C1 (stereo not drawn)	hcDAF-12 act 6.0, DAX1 inh-2 5.3 | DAX1 inh confirm 6.8 | SF1 mutant ctr 4.8
NC(=O)NCCC1=CCCCC1	none
Cc1cc(NC(=O)c2cnn3cccnc23)no1	none
Cc1ccc(C)c(OCc2cc(C(=O)N3CC[C@@H]4CCCC[C@H]4C3)no2)c1	hcDAF-12 act 6.5, DAX1 inh-2 5.5 | DAX1 inh confirm inactive | SF1 mutant ctr 3.3
O=C(/C=C/c1ccccc1Cl)OCC(=O)N1CCCC1	none
COc1ccc(C(=O)NCCN2CCOCC2)cc1S(=O)(=O)Nc1ccc(C)cc1	none
Cc1ccc(CNc2ccc3c(c2)ncn3C)cc1	none
CCOc1ccc(C(=O)NCc2ccc3c(c2)OCO3)cc1OCC	none
Cc1ccc([C@H]2C[C@H](O)[C@@H](n3cc(-c4ccc(F)cc4)nn3)CN2C(=O)C2CCCCC2)cc1	none (no result: AHR activator)
O=C(Nc1ccc(F)c(Cl)c1)c1csc([C@@H]2C[C@H](O)[C@@H](CO)O2)n1	DAX1 inh-2 4.7 (no result: DAX1 inh-1, AHR activator) | DAX1 inh confirm inactive | SF1 mutant ctr inactive
Cc1cccc(SC2CCN(C(=O)C3CCC(=O)N(C4CC4)C3)CC2)c1 (stereo not drawn)	none
COc1cccc(NC(=O)N2CCc3ccccc3C2)c1	DAX1 inh-2 6.1 | DAX1 inh confirm 8.4 | SF1 mutant ctr 7.1
C=C[C@@]1(C)CC(=O)[C@]2(O)[C@@]3(C)[C@@H](O)CCC(C)(C)[C@@H]3[C@H](O)[C@H](OC(C)=O)[C@@]2(C)O1	DAX1 inh-2 9.6 | DAX1 inh confirm 22 | SF1 mutant ctr inactive
CC(=O)Nc1nnc(COc2ccc(Cl)cc2)s1	DAX1 inh-2 5.5, hgDAF12 agonist 13 | DAX1 inh confirm 6.2 | SF1 mutant ctr 3.0
CC1(C)CC(=O)N(CC(=O)N2CCN(c3cccc(C(F)(F)F)c3)CC2)c2ccccc2S1(=O)=O	none (no result: DAX1 inh-1, AHR activator)
CC(CC(=O)N(CCC1=CCCCC1)c1c(N)n(Cc2ccccc2)c(=O)[nH]c1=O)c1ccccc1 (stereo not drawn)	DAX1 inh-2 6.3 | DAX1 inh confirm inactive | SF1 mutant ctr inactive
O=C(c1ccco1)N1CCN(c2ccc(N3CCCCC3)nn2)CC1	DAX1 inh-2 7.8 | DAX1 inh confirm 7.3 | SF1 mutant ctr 6.4
CCOC(=O)CNC(=O)N(CCOC)CC1CCCN(C2Cc3ccccc3C2)C1 (stereo not drawn)	none
Cc1ccc(NC(=S)NNC(=O)Nc2ccccc2)cc1	ssDAF12 agonist 1.4, DAX1 inh-2 5.7, hgDAF12 agonist 12 | DAX1 inh confirm 5.6 | SF1 mutant ctr inactive
COc1cc(OC)c(-c2nc3ccccc3s2)cc1OC	none
Nc1ccc(S(=O)(=O)Nc2cnc3c(Cl)cccc3n2)cc1	DAX1 inh-2 5.7 (no result: AHR activator) | DAX1 inh confirm 5.2 | SF1 mutant ctr inactive
O=C(Nc1ccccc1F)N1CCc2ccccc2C1	DAX1 inh-2 6.4 (no result: AHR activator) | DAX1 inh confirm 6.8 | SF1 mutant ctr 7.1
Cc1ccc(C)c(OCc2cc(C(=O)N3C[C@@H](C)O[C@@H](C)C3)no2)c1	DAX1 inh-2 4.6 | DAX1 inh confirm 4.8 | SF1 mutant ctr 4.2
COc1ccccc1CCc1nnc(CCC(=O)NC(C)Cn2nc(C)cc2C)o1 (stereo not drawn)	none
O=C(CCCN1C(=O)S/C(=C/C=C/c2ccccc2)C1=O)Nc1ccc(C(=O)O)cc1	DAX1 inh-2 5.3 | DAX1 inh confirm 5.2 | SF1 mutant ctr 3.8
COc1ccccc1NC(=O)c1ccc(N2CC3CC(C2)c2cccc(=O)n2C3)c(NC(=O)c2ccncc2)c1 (stereo not drawn)	none
Clc1ccc2nc(CSc3nnc4ccccn34)cn2c1	hcDAF-12 act 5.6, DAX1 inh-2 5.1 | DAX1 inh confirm 14 | SF1 mutant ctr 8.8
COc1cc(CNc2ccc(S(N)(=O)=O)cc2)ccc1OCC(=O)NC1CCCCC1	none
CCN(CC)CCCN1C(=O)C2=C(C1=O)C1N(C)c3ccccc3[C@@]13C[C@@H](CO)N(C(=O)CCC(=O)OC)C3=N2 (stereo partly drawn)	none (no result: DAX1 inh-1, AHR activator)
O=C1Nc2ccccc2N(C(=O)c2ccc(-c3ccccc3)cc2)C1c1nc2ccccc2[nH]1 (stereo not drawn)	hcDAF-12 act 9.1, DAX1 inh-2 20, hgDAF12 agonist 26 (no result: DAX1 inh-1, AHR activator) | DAX1 inh confirm 8.2 | SF1 mutant ctr 4.8
CCN(C(=O)CSc1ncccn1)c1c(N)n(Cc2ccccc2)c(=O)[nH]c1=O	DAX1 inh-2 4.7 (no result: AHR activator) | DAX1 inh confirm inactive | SF1 mutant ctr inactive
CC(OC(=O)C1CCN(S(=O)(=O)c2ccc(C(C)(C)C)cc2)CC1)C(=O)N(C)C1CCCCC1 (stereo not drawn)	none (no result: AHR activator)
Cc1c[nH]c2ccccc12	none (no result: ssDAF12 agonist, hcDAF-12 act, DAX1 inh-2, hgDAF12 agonist)
COc1ccc(C2C(C(=O)c3ccco3)=C(O)C(=O)N2CC2CCCO2)cc1OC (stereo not drawn)	none
CCCCCCN1C[C@@H](O)[C@H](n2cc(COC(=O)c3ccccc3)nn2)C[C@@H]1c1ccccc1	DAX1 inh-2 4.6 (no result: AHR activator) | DAX1 inh confirm inactive | SF1 mutant ctr inactive
